# Screening results as filed in PubChem.
# Only some compounds are listed: those with a hit (about 10% of all), similar ones and a draw of the others.
# JMJD2A Tudor = JMJD2A Tudor domain (human) inhibition; O75164; actives 4.4% (n = 390,000); AID 504339; Potency, µM (series often up to 114 µM), without a hit: at the highest dose activity change, negative = inhibition, most hits filed as inhibitors; AlphaScreen JMJD2A-Tudor / H3K4me3 peptide binding; further: potency means the concentration at half of the fitted maximal effect; on the % scale 0 is the no-effect control and ±100 the full control effect; nearly all actives have a fitted effect of over 50% in size
# CtBP-E1A inh = inhibitors of CtBP/E1A interaction | activity change, % (concentration not given with the values) | AlphaScreen GST-E1A/His-CtBP binding, 1536-well; active compounds read low | AID 651724 | actives 0.49% (n = 340,000); in the data active means activity change below about -65%; inconclusive means mostly about -30% to -63%; further: on the % scale 0 is the no-effect control and ±100 the full control effect
#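 Steps: dispense buffer (Tris pH 8.0, NaCl 300 mM, TCEP 1 mM, BSA, Tween 20); add 5X protein mix (GST-E1A, His-CtBP, 125 nM each); pin 23 nL compound; 2 h at 37 °C, dark; add 5X beads (50 ug/mL); 1 h; read.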
# HP1b binding inh = inhibitors of HP1-beta chromodomain binding to methylated histone tails | P83916 | AlphaScreen HP1-beta / biotin-H3K9me3 peptide binding | Potency, µM (titrated, usually from 114 µM), without a hit: at the highest dose activity change, negative = inhibition, hits mostly inhibitors | actives 0.56% (n = 390,000) | AID 540317; further: potency means the concentration at half of the fitted maximal effect; nearly all actives have a fitted effect of over 70% in size
# Target sequence (P83916 whole entry, looked up): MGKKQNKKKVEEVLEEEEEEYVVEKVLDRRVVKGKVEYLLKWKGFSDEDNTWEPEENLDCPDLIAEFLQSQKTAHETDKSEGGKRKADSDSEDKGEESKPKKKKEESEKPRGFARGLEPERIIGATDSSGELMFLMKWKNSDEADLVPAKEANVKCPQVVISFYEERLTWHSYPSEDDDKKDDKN
#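 HP1-beta protein (50 nM final) preincubated 30 min at room temperature with biotinylated H3(1-18)K9me3 peptide (50 nM) in PBS pH 7.4, 0.01% Tween-20, then compound added for 30 min. AlphaScreen streptavidin donor/nickel chelate acceptor beads (10 ug/mL final), 30 min dark, luminescence read.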
# G9a inh = G9a (human) methyltransferase inhibition; actives 8.8% (n = 350,000); G9a H3K9 monomethylation, AlphaScreen, 2 h; Potency, µM (doses to about 102 µM), for inactives: top-dose activity, negative = inhibition, hits mostly inhibitors; further: potency means the concentration at half of the fitted maximal effect; on the % scale 0 is the no-effect control and ±100 the full control effect; nearly all actives have a fitted effect of over 75% in size
# Target sequence (Q96KQ7 913-1193 limits assumed): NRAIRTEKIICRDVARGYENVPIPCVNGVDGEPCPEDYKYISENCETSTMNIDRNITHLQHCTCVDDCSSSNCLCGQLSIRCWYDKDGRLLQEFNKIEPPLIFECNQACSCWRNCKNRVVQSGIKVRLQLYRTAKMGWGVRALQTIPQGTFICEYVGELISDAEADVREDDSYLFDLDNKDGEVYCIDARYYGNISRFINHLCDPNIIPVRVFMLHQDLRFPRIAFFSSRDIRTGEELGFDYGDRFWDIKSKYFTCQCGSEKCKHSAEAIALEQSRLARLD
#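 G9a (20 nM) preincubated 15 min RT with compounds, then 500 nM biotinylated H3K9 peptide and 20 uM SAM added; 2 h RT reaction. Monomethyl-H3K9 product detected by AlphaScreen with anti-H3K9me1 antibody, streptavidin donor and anti-rabbit IgG acceptor beads.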
# Six1-Eya2 blk = Six1/Eya2 interaction inhibition. Q15475+O00167. AlphaScreen GST-Six1/His-Eya2 binding, biochemical; active compounds read low. activity change, % (test concentration not listed). actives 0.56% (n = 360,000). AID 651725; in the data active means activity change below about -65%; inconclusive means mostly about -30% to -63%; further: on the % scale 0 is the no-effect control and ±100 the full control effect
#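 GST-Six1 + His-Eya2 (5X stock: 250/500 nM); Tris pH 8.0, 300 mM NaCl, 0.05% BSA, 0.02% Tween 20; GSH donor/Ni acceptor beads; 1 h 37 °C dark; AlphaScreen readout.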
# BAZ2B block = inhibitors of human BAZ2B bromodomain; Q9UIF8; AlphaScreen BAZ2B-H3K14Ac peptide displacement; Potency, µM (highest dose often 114 µM), inactives show at the highest dose activity change, negative = inhibition, usual class: inhibitors; actives 4.4% (n = 360,000); AID 504333; further: potency means the concentration at half of the fitted maximal effect; on the % scale 0 is the no-effect control and ±100 the full control effect; nearly all actives have a fitted effect of over 60% in size
#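 Complex of BAZ2B and biotin-H3K14Ac (50 nM apiece) forms over 30 min at RT, then faces library compounds up to 110 uM for another 30 min; AlphaScreen beads added, 20 min dark incubation, luminescence read.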
# * hit, by the source's call; ? = inconclusive; nt = not tested or not shown; [ ] = dose if it differs, or a comment. Unless noted, the call rests on the fitted dose curve; in most records, active means well fitted inhibition curve with a large enough effect; inconclusive means small, poorly fitted or top-dose-only effect; inactive means no such curve, though single readings can be large or run the other way.
SMILES,JMJD2A Tudor,CtBP-E1A inh,HP1b binding inh,G9a inh,Six1-Eya2 blk,BAZ2B block
O=C(CSc1nc(-c2ccccc2)c(-c2ccccc2)[nH]1)NCc1ccco1,39.8µM*,-13.2,-19.4%,?,-10.0,-28.9%
S=C(Nc1cccnc1)Nc1cccc2cnccc12,-11.7%,7.5,-7.2%,35.5µM*,-3.6,nt
c1ccc(-c2ccccc2OCCCCN2CCCCC2)cc1,39.8µM*,7.8,-32.9%,12.6µM*,1.5,79.4µM*
CCN1CCOC(=O)C1CC(=O)Nc1cc(C)ccc1OC (stereo not drawn),-16.8%,nt,19.8%,10µM*,nt,-4.9%
Cc1cccc(-n2c(N)cc(=O)nc2SCC(=O)Nc2ccc(F)cc2)c1C,2.2%,nt,24.2%,-1.4%[59 µM],nt,-23.7%
CCn1c(SCC(=O)N2CCN(c3ccccc3)CC2)nnc1-c1c[nH]c2ccccc12,-25.4%,-6.7,19.1%,-3.1%[59 µM],-3.4,-26.9%
CCC(c1nnnn1C1CCCCC1)N(Cc1ccco1)Cc1cc2ccc(OC)cc2[nH]c1=O (stereo not drawn),-34.2%,-0.6,-12.7%,4.1%[12.7 µM],5.1,-30.2%
CC1(C)C(c2ccccc2)=[N+]([O-])C2(CCCCC2=O)N1O (stereo not drawn),-2.6%,7.1,30.6%,7.94µM*,1.6,3.2%
Cc1cc(=O)n(Cc2cccc(Br)c2)c2c1c(C)nn2-c1ccccc1,49.0%,nt,125.8%,16.1%[59 µM],nt,1.7%
O=C(CC(=O)NC1CCCCC1)N/N=C/c1ccccc1Cl,-5.4%,14.7,25.0%,18.7%[59 µM],-0.2,9.5%
O=c1c2oc3ccccc3c2n(Cc2ccccc2Cl)c(=O)n1Cc1ccc2c(c1)OCO2,-2.9%,nt,20.6%,-28.4%[59 µM],nt,?
COc1cc2nc(SCC(=O)Nc3cccc(C)c3)n3nc(-c4ccccc4)nc3c2cc1OC,-5.3%,nt,11.6%,-22.2%[59 µM],nt,nt
Cc1c(CCC(=O)O)c(=O)oc2cc3occ(-c4ccc(Cl)cc4)c3cc12,-28.9%,-71.0*,-21.6%,-18.0%,?,-35.0%
CCOc1cc(/C=N/NC(=O)c2cccs2)cc([N+](=O)[O-])c1O,-6.0%[11.4 µM],nt,-9.5%,?,-86.8*,?
CSc1nnc(NC(=O)c2nc(S(=O)(=O)Cc3ccccc3)ncc2Cl)s1,15.8µM*,-3.7,-1.9%[57 µM],50.1µM*,-23.4,44.7µM*
Cc1csc(=NC(=O)c2ccccc2)n1Cc1ccco1,-20.9%,-10.0,-5.1%,?,-12.5,-36.6%
COc1ccc(OCC(=O)NC(=S)Nc2ccc(N3CCOCC3)c(Cl)c2)cc1,-25.0%,-5.9,-18.3%,?,-12.4,?
COc1ccc(CCN2CN(S(=O)(=O)c3ccccc3)c3nc4ccccc4nc32)cc1,-21.4%,13.2,19.8%,?,-2.4,-21.2%
O=C(O)c1cccc(-n2cnc3cccnc32)c1,3.7%,nt,44.5%,11.8%[59 µM],nt,3.0%
CCCC(c1nnnn1C1CCCC1)N1CCN(c2ccccc2F)CC1 (stereo not drawn),-4.8%[11.4 µM],-1.1,31.8%,50.1µM*,-2.3,-30.0%
CC(=O)NC1=NN(C(C)=O)C2(S1)C(=O)N(C(C)C)c1ccc(C)cc12 (stereo not drawn),0.6%,0.0,3.4%,50.1µM*,3.8,1.3%
CCOC(=O)CS(=O)(=O)c1nc(-c2ccccc2)cc(C(F)(F)F)n1,-12.4%,9.5,46.2%,35.5µM*,3.3,-11.7%
COC(=O)/C(=C\C(=O)c1ccc([N+](=O)[O-])cc1)Nc1ccc(OC)cc1,17.8µM*,?,11.2µM*,nt,?,5.62µM*
CCN(Cc1ccccc1)C(=O)C1CCN(CC2CC=CCC2)CC1 (stereo not drawn),3.16µM*,-4.5,?,7.94µM*,-3.2,?
Cc1ccccc1N(C(=O)CS(=O)CC(=O)Nc1ccc(F)cc1)C(C)C(=O)NC(C)(C)C (stereo not drawn),-11.3%,-1.6,?,12.9%,7.2,3.1%
SMILES,JMJD2A Tudor,CtBP-E1A inh,HP1b binding inh,G9a inh,Six1-Eya2 blk,BAZ2B block
CN(C)CCN(Cc1ccco1)C(=O)c1oc2ccccc2c1NC(=O)COc1ccccc1,28.2µM*,-14.7,?,44.7µM*,-12.9,?
CCc1ccc(OCc2cc(=O)n3c4c(sc3n2)CCCC4)cc1,-2.0%,nt,39.2%,-5.8%[59 µM],nt,1.0%
Fc1ccc(NC(=S)Nc2cccc3ccccc23)cc1,-23.9%,nt,1.0%,79.4µM*,-0.5,?
Brc1cccc(OCCn2ccnc2)c1,3.55µM*,1.9,-15.6%,8.91µM*,3.6,39.8µM*
Nc1nc2c(c(=O)[nH]1)C(c1ccccc1)C1=C(N2)c2ccccc2C1=O (stereo not drawn),-6.1%,nt,2.2%,?,?,?
CCn1nc(NC(=O)Cc2ccc(OC)cc2)c2cc3cc(C)ccc3nc21,-8.6%,nt,22.8%,44.7µM*,6.7,-4.4%
COc1ccc(Cn2nnnc2C(C(C)C)N2CCN(c3ccccc3OC)CC2)cc1 (stereo not drawn),-19.4%,20.8,26.3%,-37.1%[12.7 µM],4.1,-12.6%
COc1ccc(-n2ccn(Cc3ccccc3Cl)c(=O)c2=O)cc1OC,-2.0%,nt,22.4%,-2.8%[59 µM],nt,3.8%
O=[N+]([O-])c1ccc(S(=O)(=O)Nc2ccc(-c3ccc(N4CCOCC4)nn3)cc2)cc1,-26.9%,9.8,11.9%,8.8%[2.33 µM],-15.9,-3.4%
CCCN1CNc2c(c(=O)[nH]c(=S)n2CCc2ccccc2C)C1,-15.6%,nt,34.4%,nt,nt,nt
COCCCNc1ncnc2c1c(-c1ccccc1)cn2-c1ccc(C)c(Cl)c1,-17.1%,nt,57.3%,-6.0%[59 µM],nt,-4.4%
O=C(O)c1cc(Nc2cc(Cl)c3nonc3c2[N+](=O)[O-])ccc1O,-31.5%,nt,8.5%,35.5µM*,-79.3*,?
Cn1nc(-c2ccccc2)c(CO)c1Oc1ccc(F)cc1,20µM*,2.5,-4.7%,18.7%,7.1,-13.1%
CN(C)CCCN(C(=O)c1ccc([N+](=O)[O-])o1)c1nc2cc3c(cc2s1)OCO3,-29.8%,-15.9,0.5%,56.2µM*,-13.0,-32.5%
Cc1cc(=O)n2[nH]c(CCC(=O)O)nc2n1,-10.7%,2.7,0.8%,-35.8%,2.2,-2.6%
CCn1c(/C=C/c2ccc(O)c(O)c2)nc2ccccc2c1=O,56.2µM*,nt,?,nt,-29.6,70.8µM*
CN(C)c1ccc(S(=O)(=O)NCC(=O)NCc2ccccc2)cc1[N+](=O)[O-],?,nt,-5.1%,44.7µM*,7.9,?
CC1=C(C(=O)c2ccccc2)C(c2cccc([N+](=O)[O-])c2)NC(=S)N1 (stereo not drawn),?,2.3,17.6%,?,-6.2,-27.5%
